{"source": "PubChem BioAssay (NCATS)", "note": "Results filed as inconclusive are left out. Unmarked numbers belong to inactive results. Active and inactive are the calls of the source. Calls follow the shape of the dose curve; as a rule, active = well fitted cell-killing curve with a large enough effect in the repeat runs; inconclusive = weak or mixed curves, or effect the other way; inactive = flat fitted curve, though single readings scatter. % is scaled to controls: 0 for no effect and ±100 for the full control effect; potency is read from the fitted curve at half-maximal effect."}
{"assay": "qHTS assay for small molecule antagonists of the retinoid-related orphan receptor gamma (ROR-gamma) signaling pathway - cell viability counter screen (AID 720652);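 also: compound exposure lasted 16 hr before ATP read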", "conditions": "RORgamma reporter cell line viability counter screen; series mostly up to 92.2 µM; activity change, negative = cytotoxicity: at the top concentration", "description": "National Center for Advancing Translational Sciences [NCATS]\nNIH Chemical Genomics Center [NCGC]\nNational Institutes of Environmental Health Sciences [NIEHS]\nNational Toxicology Program [NTP]\nNuclear steroid hormone receptors are involved in many biological processes including inflammatory responses, cell proliferation, and apoptosis. Environmental factors or compounds disrupting these nuclear receptor pathways and gene expression may promote susceptibility to immunotoxicants and autoimmune diseases. One important group of these expression factors are the retinoid-related orphan receptors. To assess compounds that may interfere with the retinoid-related orphan receptor gamma (ROR-gamma) transcription factor, a cell-based luciferase assay was used.\nThe CHO cell-based assay utilizes a TET-inducible ROR expression factor and ROR response element-LUC reporter gene. Reporter activity was induced using doxycycline and measured after 16hr incubation. Luminescence was read using Viewlux (PerkinElmer), where a decrease in reporter activity would show a decrease in luminescence. The cytotoxicity of the compounds against ROR response-Luc reporter gene cell line was quantified by measuring the intracellular ATP content.\n1,000 cells in 4 uL/well were dispensed into white wall/solid bottom 1536-well plates using a Multidrop Combi (Thermo Scientific) dispenser. Following incubation at 37 C and 5% CO2 for 5 hr, 23 nL compound or DMSO vehicle were transferred by a pin tool, then the plates were treated with 1 ul doxycycline to induce reporter gene activity. After 16 hr incubation at 37 C and 5% CO2, 5 uL/well of CellTiter-Glo reagent (Promega) was then added to each plate using a Flying Reagent Dispenser and incubated at room temperature for 30 min. The luminescence intensity was quantified on a ViewLux plate reader (PerkinElmer).", "units": {"activity change, negative = cytotoxicity": "%"}}
{"smiles": "Cc1cc(C)cc(O)c1", "activity change, negative = cytotoxicity": 13.7}
{"smiles": "CCC(C)(C)C", "activity change, negative = cytotoxicity": 7.54}
{"smiles": "O=[N+]([O-])c1c(Cl)cc(Cl)cc1Cl", "activity change, negative = cytotoxicity": 8.2}
{"smiles": "CNc1ccccc1", "activity change, negative = cytotoxicity": -6.12}
{"smiles": "CC(=O)Nc1cccc(N)c1", "activity change, negative = cytotoxicity": -16.5}
{"smiles": "C=CCCC", "activity change, negative = cytotoxicity": 8.72}
{"smiles": "CC(C)CCOC(=O)/C=C/c1ccccc1", "activity change, negative = cytotoxicity": 2.11}
{"smiles": "O=C(O)c1cccc(Cl)c1Cl", "activity change, negative = cytotoxicity": -13.4}
{"smiles": "Nc1cccc(S(=O)(=O)O)c1", "activity change, negative = cytotoxicity": -8.52}
{"smiles": "O=C(O)c1c(Cl)cccc1Cl", "activity change, negative = cytotoxicity": -7.25}
{"smiles": "CC(C)CO", "activity change, negative = cytotoxicity": 1.59}
{"smiles": "N#Cc1ccccc1", "activity change, negative = cytotoxicity": 1.41}
{"smiles": "Cc1ccccc1Br", "activity change, negative = cytotoxicity": 9.63}
{"smiles": "Cc1cccc(C(=O)O)c1[N+](=O)[O-]", "activity change, negative = cytotoxicity": -12.7}
{"smiles": "Cc1c(N)cccc1N", "activity change, negative = cytotoxicity": -2.27}
{"smiles": "CC(C)(O)CCC(C)(C)O", "activity change, negative = cytotoxicity": -1.4}
{"smiles": "C=CCOC(=O)CCCCCCCC", "activity change, negative = cytotoxicity": -8.62}
{"smiles": "c1ccc2n[nH]nc2c1", "activity change, negative = cytotoxicity": 0.193}
{"smiles": "CC1=C(/C=C/C(C)=C/C=C/C(C)=C\\C=O)C(C)(C)CCC1", "Potency": "26.6 µM (active)"}
{"smiles": "C=CCCCCCCC=C", "activity change, negative = cytotoxicity": 9.99}
{"smiles": "Clc1ccccn1", "activity change, negative = cytotoxicity": 9.01}
{"smiles": "CC1(N)CCC(C(C)(C)N)CC1", "note": "(stereo not given)", "activity change, negative = cytotoxicity": 3.26}
{"smiles": "c1ccsc1", "activity change, negative = cytotoxicity": 4.92}
{"smiles": "C=C(C)C(N)=O", "activity change, negative = cytotoxicity": 9.07}
{"smiles": "C=CCn1c(=O)n(CC=C)c(=O)n(CC=C)c1=O", "activity change, negative = cytotoxicity": 13.8}
{"smiles": "O=C(O)c1cccc([N+](=O)[O-])c1", "activity change, negative = cytotoxicity": -25.5}
{"smiles": "Cc1ccc(Cl)cc1", "activity change, negative = cytotoxicity": 14.3}
{"smiles": "Nc1cccc(C(F)(F)F)c1", "activity change, negative = cytotoxicity": -3.17}
{"smiles": "CCCC=O", "activity change, negative = cytotoxicity": 10.1}
{"smiles": "CC(O)CC(C)O", "note": "(stereo not given)", "activity change, negative = cytotoxicity": 13.1}
{"smiles": "FC(F)(F)c1cccc(Cl)c1", "activity change, negative = cytotoxicity": 8.13}
{"smiles": "Nc1cccc2c(=O)[nH][nH]c(=O)c12", "activity change, negative = cytotoxicity": -7.54}
{"smiles": "C/C(C=O)=C/c1ccccc1", "activity change, negative = cytotoxicity": 10}
{"smiles": "CC/C(C)=N/O", "activity change, negative = cytotoxicity": 1.94}
{"smiles": "COC(=O)CCC(=O)OC", "activity change, negative = cytotoxicity": -7.19}
{"smiles": "CC(=O)c1cccc([N+](=O)[O-])c1", "activity change, negative = cytotoxicity": -0.517}
{"smiles": "CC(=O)OC(C)C", "activity change, negative = cytotoxicity": 13.1}
{"smiles": "CC(=C/C=C/C(C)=C/C=C/C=C(C)/C=C/C=C(C)/C=C/C(=O)O)/C=C/C(=O)O", "activity change, negative = cytotoxicity": 2.22}
{"smiles": "O=Cc1cccc(Br)c1", "activity change, negative = cytotoxicity": 13.6}
{"smiles": "CC(=O)c1cc(C)oc1C", "activity change, negative = cytotoxicity": 5.94}
